Test [1] in a line: qHTS profiling of the MIPE4 collection as inhibitors of Plasmodium falciparum (3D7) proliferation (AID 743344).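 Note: scaled between DMSO vehicle wells and 0.29 µM artemisinin as full inhibition.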 The following applies: P. falciparum 3D7 in erythrocytes, SYBR Green DNA fluorescence, 72 h; at 28.5 µM unless noted. An outline of the steps: (§1)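 Erythrocytes infected with P. falciparum (0.3% parasitemia, 2.5% hematocrit) incubated with compounds 72 h at 37 C, 5% CO2. Lysis with saponin/Triton buffer containing SYBR Green I, overnight at room temperature in the dark; DNA fluorescence (485/535 nm) normalised to 0.29 uM artemisinin and DMSO.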
For orientation: In qHTS, concentration-response curves come from the screen itself.

Test [2] can be described thus: qHTS profiling of the MIPE4 collection as inhibitors of Plasmodium falciparum (DD2) proliferation (AID 743345). The following applies: P. falciparum Dd2 in erythrocytes, SYBR Green DNA, 72 h; at 28.5 µM unless noted. An outline of the steps: as §1
Test [3] in a line: qHTS profiling of the MIPE4 collection as inhibitors of Plasmodium falciparum (DD2) proliferation (Rep 2) (AID 743346). The following applies: P. falciparum Dd2 in erythrocytes, SYBR Green DNA, 72 h; at 28.5 µM unless noted. An outline of the steps: as §1
Test [4] is described as follows: qHTS profiling of the MIPE4 collection as inhibitors of Plasmodium falciparum (HB3) proliferation (AID 743347).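 Note: plate controls were DMSO vehicle wells for no effect and artemisinin wells for full effect.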 The following applies: P. falciparum HB3 in erythrocytes, SYBR Green DNA, 72 h; at 28.5 µM unless noted. An outline of the steps:
as §1

Test [5] is described as follows: High-throughput drug toxicity screening in the BPDCN cell line Gen2.2 (AID 1224824).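 Note: cells exposed to compounds for 48 h before reading.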 The note with it: Gen2.2 BPDCN cells; at 45.8 µM (top of the series) unless noted. Put shortly:
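Gen2.2 cells (500/well) in phenol red-free RPMI with 10% FBS were exposed to compounds for 48 h at 37 °C, 5% CO2. Viability was read by CellTiter-Glo luminescence and normalized to DMSO (100%) and 9.2 uM bortezomib (0%).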

A short description of test [6]: High-throughput drug toxicity screening in the BPDCN cell line Cal-1 (AID 1224825). The note with it: Cal-1 BPDCN cell viability, qHTS; at 45.8 µM (top of the series) unless noted. Put shortly: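 500 Cal-1 cells/well, RPMI + glutamine + 10% FBS (phenol red-free); cpd added by pin tool; 48 h, 37C, 5% CO2; CTG 15 min RT, lumi read. Normalised: DMSO 100%, bortezomib 9.2 uM 0%.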

A short description of test [7]: qHTS assay for measurement of the activity of small molecule inhibitors on Zika virus induced Caspase-3 activity in human iPSC derived neural progenitor cells (hNPCs) (AID 1224857; active = well fitted curve in the direction sought with a large enough effect; an effect the other way counts as inactive or inconclusive; note: % of control where 0% means no effect; nearly all actives have a fitted effect of over 65% in size). Put shortly:
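Quantitative HTS format: human iPSC neural progenitors, 1 h compound pretreatment, ZIKV 2 FFU/cell for 6 h at 37 C. Percent inhibition derived from luminescent caspase-3/7 signal between uninfected and infected controls.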

Test [8] is described as follows: qHTS assay for measurement of the activity of small molecule inhibitors on Zika virus induced Caspase-3 activity in human astrocytoma cells (AID 1224859; active = well fitted curve in the direction sought with a large enough effect; an effect the other way counts as inactive or inconclusive;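 note: plate controls were ZIKV-infected untreated cells for no effect and uninfected cells for full effect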). Put shortly:
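Readout is luminescence from Caspase-Glo 3/7 added after a 6 h ZIKV infection (2 FFU/cell) of compound-pretreated (1 h) SNB-19 cells; data expressed as % inhibition versus uninfected and infected wells.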

Test [9] is described as follows: qHTS Assay for Identifying Gametocytocidal Compounds (AID 743244; active = well fitted curve in the direction sought with a large enough effect; an effect the other way counts as inactive or inconclusive;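 note: % is set by controls: 0 for no effect and ±100 for the full control effect; actives lower the fluorescent signal which means gametocytes are killed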). The note with it: P. falciparum 3D7 stage III-V gametocytes, alamarBlue, 72 h; max response: stronger effect = lower value. Put shortly:
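A resazurin-based viability read-out was applied to mature P. falciparum gametocytes: 72 h compound treatment, then 24 h dye incubation, with falling fluorescence signalling gametocytocidal effect.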

Test [10] can be described thus: qHTS profiling for inhibitors of Plasmodium falciparum (3D7) proliferation (AID 743322).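 Note: infected erythrocytes exposed to compound for 72 h before lysis; 100% = DMSO vehicle wells and 0% = 0.29 µM artemisinin.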 The note with it: P. falciparum 3D7 proliferation; at 28.7 µM (top of the series) unless noted. An outline of the steps:
as §1

A short description of test [11]: qHTS profiling for inhibitors of Plasmodium falciparum (DD2) proliferation (AID 743323). The note with it: lower = more inhibition; at 28.7 µM (top of the series) unless noted. An outline of the steps:
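Parasite proliferation measured via DNA-dye fluorescence, as uninfected erythrocytes lack DNA. Cultures at 0.3% parasitemia and 2.5% hematocrit incubated 72 h with compound; signal scaled between vehicle and 0.29 uM artemisinin wells.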

Test [12] is described as follows: qHTS Screen of the MIPE 4.0 Collection Against Ewings Sarcoma (TC71) (AID 1259253; active = well fitted curve in the direction sought with a large enough effect; an effect the other way counts as inactive or inconclusive; note: potency is the fitted concentration of half-maximal effect; nearly all actives have a fitted effect of over 40% in size). An outline of the steps:
(§2)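 CellTiter-Glo luminescence after 48 h compound exposure (titration) gave viability; percent activity used DMSO-treated cells as no inhibition and medium-only wells as full inhibition. Cells grown in RPMI/5% FBS, dosed 4 h post-seeding.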

Test [13] is described as follows: qHTS Screen of the MIPE 4.0 Collection Against Ewings Sarcoma (EW8) (AID 1259255; active = well fitted curve in the direction sought with a large enough effect; an effect the other way counts as inactive or inconclusive; note: potency is the fitted concentration of half-maximal effect; nearly all actives have a fitted effect of over 35% in size). Put shortly:
as §2

Test [14] has as its target T1, Hexokinase-4 (Homo sapiens) + Glucokinase regulatory protein (Homo sapiens) (UniProt P35557+Q14397). Description: qHTS assay for inhibitors of recombinant human GCK-GKRP interaction: Diaphorase-coupled assay (AID 743205; active = well fitted curve in the direction sought with a large enough effect; an effect the other way counts as inactive or inconclusive). An outline of the steps: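 GST-GCK (10 nM) with FLAG-GKRP (10 nM), 5 mM glucose and 0.4 mM ATP in pH 7.6 Hepes; compounds preincubated 20 min with substrate. G6PDH/diaphorase coupling converts resazurin to resorufin, read kinetically (ex 525/em 590 nm) for 30 min.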

For test [15], the target named is T1, Hexokinase-4 (Homo sapiens) + Glucokinase regulatory protein (Homo sapiens). Kind of test: qHTS assay for inhibitors of recombinant human GCK-GKRP interaction: ADP-Glo assay (AID 743206; active = well fitted curve in the direction sought with a large enough effect; an effect the other way counts as inactive or inconclusive;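 note: plate controls were DMSO plus enzyme for no effect and no enzyme for full effect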). An outline of the steps: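 GST-GCK and FLAG-GKRP (15 nM each in the dispensed mix, with 2 uM S6P) react with 0.4 mM ATP and 5 mM glucose (final) in Hepes pH 7.6 for 60 min at room temperature. ADP is measured by ADP-Glo luminescence.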

For test [16] the target is unchanged. Description: qHTS assay for inhibitors of recombinant human GCK-GKRP interaction: HTRF assay (AID 743207; active = well fitted curve in the direction sought with a large enough effect; an effect the other way counts as inactive or inconclusive;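 note: 0% = DMSO with GCK present and -100% = DMSO wells lacking GCK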). An outline of the steps:
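GST-GCK and FLAG-GKRP (5 nM each) were combined with 2 uM S6P in pH 7.1 Hepes/MgCl2/KCl/DTT buffer, then compound and anti-FLAG XL665/anti-GST K antibodies were added. After 60 min at room temperature, HTRF 665/615 nm emission was read.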

SMILES strings stand for the structures. Inconclusive results are not listed. Activity calls are given as the source filed them. Unless noted, the rule behind the calls is not given here.

T1 sequence (P35557 whole entry, looked up): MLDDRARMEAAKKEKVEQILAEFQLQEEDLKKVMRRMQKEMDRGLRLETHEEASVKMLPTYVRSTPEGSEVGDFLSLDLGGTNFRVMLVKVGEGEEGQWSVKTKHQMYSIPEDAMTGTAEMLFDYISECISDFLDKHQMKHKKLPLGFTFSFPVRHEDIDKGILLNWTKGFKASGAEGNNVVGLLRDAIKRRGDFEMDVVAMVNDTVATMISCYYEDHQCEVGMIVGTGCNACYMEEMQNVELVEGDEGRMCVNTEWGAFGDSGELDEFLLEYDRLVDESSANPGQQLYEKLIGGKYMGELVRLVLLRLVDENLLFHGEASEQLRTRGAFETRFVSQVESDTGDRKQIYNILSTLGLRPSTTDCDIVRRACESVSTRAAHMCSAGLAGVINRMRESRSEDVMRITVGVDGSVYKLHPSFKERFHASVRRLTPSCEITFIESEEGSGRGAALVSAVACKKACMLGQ
T1 sequence (Q14397 whole entry, looked up): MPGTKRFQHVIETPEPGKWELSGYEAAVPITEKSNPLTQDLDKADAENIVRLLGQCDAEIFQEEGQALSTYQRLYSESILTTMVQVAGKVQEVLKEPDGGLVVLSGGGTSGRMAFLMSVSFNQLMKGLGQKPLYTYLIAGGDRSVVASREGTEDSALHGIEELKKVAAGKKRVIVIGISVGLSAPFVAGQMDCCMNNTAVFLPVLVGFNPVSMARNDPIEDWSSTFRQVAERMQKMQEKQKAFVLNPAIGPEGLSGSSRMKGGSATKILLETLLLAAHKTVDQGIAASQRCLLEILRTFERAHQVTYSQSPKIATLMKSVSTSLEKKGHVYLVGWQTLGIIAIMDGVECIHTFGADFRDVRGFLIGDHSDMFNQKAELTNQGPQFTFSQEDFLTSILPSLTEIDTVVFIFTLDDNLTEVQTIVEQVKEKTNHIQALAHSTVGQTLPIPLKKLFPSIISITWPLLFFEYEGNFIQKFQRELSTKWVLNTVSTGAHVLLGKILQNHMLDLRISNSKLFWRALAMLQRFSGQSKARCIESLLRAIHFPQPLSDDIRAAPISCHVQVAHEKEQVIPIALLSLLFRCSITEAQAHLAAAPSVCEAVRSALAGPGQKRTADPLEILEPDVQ

In the case of `Cc1cc(=O)c2c(O)c3c(O)cc(=O)c4c3c3c(cc(O)c1c23)C(C)(C)C=4O`, the parasite growth, % of DMSO control in test [1] turned out to be 6.69%. In [2], this molecule displayed a parasite growth remaining, % of DMSO control (lower = more inhibition) of 23.7%. The molecule further had a parasite growth, % of control (lower = inhibition) in [3] of 13.7%. Also, the growth, % of control in test [4] came to 5.99%. Moreover, the cell viability, % of control (lower = more cytotoxic) in [5] is 130%. In test [6], this molecule returned a viability (% of control) of 94.6%. Also, the Potency entry in [7] and in test [8] was “inactive” throughout.
On to `CCOC(=O)c1c(C)n(C)c2ccc(O)cc12`, for which the max response in test [9] is 2.91% (inactive). In addition, the parasite growth, % of DMSO control in [1] amounted to 93.9%. The parasite growth remaining, % of DMSO control (lower = more inhibition) in [2] is 93.3%. This molecule also had a parasite growth, % of control (lower = inhibition) in test [3] of 87.1%. The molecule also returned a growth, % of control in [4] of 66.7%. Also, the cell viability, % of control (lower = more cytotoxic) in test [5] worked out at 232%. Further, the viability (% of control) in test [6] was 87.8%. Besides, the Potency result in test [7] and in test [8] was “inactive” each time.
For `Cc1ccc(C(=O)c2cc(O)c(O)c([N+](=O)[O-])c2)cc1`, the max response in test [9] is 2.67% (inactive). This molecule came in with a parasite growth, % of DMSO control in [1] of 82.6%. The parasite growth remaining, % of DMSO control (lower = more inhibition) in [2] turned out to be 93.6%. The same molecule returned a parasite growth, % of control (lower = inhibition) in test [3] of 82.4%. Besides, the growth, % of control in test [4] was 92.8%. Besides, the cell viability, % of control (lower = more cytotoxic) in test [5] worked out at 52.4%. For the same molecule, the viability (% of control) in test [6] was found to be 73.3%. The Potency result in [7] and in test [8] was “inactive” throughout.
`Cc1cc(C2CCCCC2)n(O)c(=O)c1`: in [10], the remaining parasite growth % (stronger effect = lower value) is -0.4%. This molecule registered an activity, percent of control in [11] of 0.27%. Moreover, in [1], the parasite growth, % of DMSO control came to 6.27%. Also, the parasite growth remaining, % of DMSO control (lower = more inhibition) in test [2] came out at 7.36%. In test [3], this molecule had a parasite growth, % of control (lower = inhibition) of 17.5%. This molecule also came in with a growth, % of control in test [4] of 9.38%. Also, in test [5], the cell viability, % of control (lower = more cytotoxic) amounted to 17%. Besides, the viability (% of control) in test [6] amounted to 5.31%. The Potency entry in [7] and in test [8] was “inactive” throughout. In addition, the results for the Potency in test [12] and in test [13] were 5.26 µM (active) and 14.8 µM (active), respectively.
Turning to `O=c1ccc2ccc(O)c(O)c2o1`, the result in test [14], in test [15] and in test [16] was inactive. The molecule further returned a parasite growth, % of DMSO control in test [1] of 169%. The parasite growth remaining, % of DMSO control (lower = more inhibition) in test [2] is 34.2%. In addition, the parasite growth, % of control (lower = inhibition) in test [3] is 19.7%. In addition, the growth, % of control in test [4] came to 162%. Moreover, the cell viability, % of control (lower = more cytotoxic) in [5] worked out at 42.5%. For the same molecule, the viability (% of control) in test [6] is 20.8%. The Potency result in [7] and in test [8] was “inactive” each time. In addition, in test [12], the Potency was 14.8 µM (active).
